What all share (conditions): mRNA level, 48 h; actives raise or lower the signal
Read-out in assay [1]: CYP2C9 (gene 1559)
The assay can be described thus: LTEA_HepaRG_CYP2C9: Life Technologies and Expression Analysis (LTEA) Assay for CYP2C9 using HepaRG (AID 2283484). The essentials:
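Differentiated human HepaRG cells were exposed 48 h in serum-free induction medium to eight half-log concentrations up to 100 uM in 0.5% DMSO. CYP2C9 mRNA was measured by qRT-PCR, normalized to ACTB, GAPDH and POLR2A, and fitted bidirectionally against DMSO.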

Read-out in assay [2]: CYP2E1 (gene 1571)
The assay can be described thus: LTEA_HepaRG_CYP2E1: Life Technologies and Expression Analysis (LTEA) Assay for CYP2E1 using HepaRG (AID 2283485). A digest of the protocol: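 Human liver line HepaRG, plated 48 h, then serum-free induction medium + chemical x 48 h; 8-pt CRC from 100 uM, half-log, 0.5% DMSO, n=2. Readout: CYP2E1 mRNA qRT-PCR vs ACTB/GAPDH/POLR2A; bidirectional fit vs DMSO.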

Read-out in assay [3]: CYP4A11 (gene 1579)
The assay can be described thus: LTEA_HepaRG_CYP4A11: Life Technologies and Expression Analysis (LTEA) Assay for CYP4A11 using HepaRG (AID 2283486). The essentials:
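CYP4A11 transcript levels were quantified by TaqMan qRT-PCR after HepaRG human liver cells were treated for 48 hours with test chemicals (top 100 uM, half-log dilutions, 0.5% DMSO). Gain or loss of signal was fitted relative to DMSO.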

Read-out in assay [4]: DNA damage-inducible transcript 3 (DDIT3), DDIT3 (gene 1649)
The assay can be described thus: LTEA_HepaRG_DDIT3: Life Technologies and Expression Analysis (LTEA) Assay for DNA damage-inducible transcript 3 (DDIT3) using HepaRG (AID 2283488). The essentials: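 HepaRG plated 48 h, switched to serum-free induction medium, dosed 48 h (100 uM top, half-log, 8 pts, 0.5% DMSO, n=2); RNA isolated; DDIT3 by qRT-PCR; bidirectional curve fit vs DMSO.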

Read-out in assay [5]: Pro-epidermal growth factor (Homo sapiens) (UniProt P01133)
The assay can be described thus: LTEA_HepaRG_EGF: Life Technologies and Expression Analysis (LTEA) Assay for Epidermal growth factor (EGF) using HepaRG (AID 2283489). The essentials:
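qRT-PCR readout of EGF transcript after 48 h chemical exposure of HepaRG cells; eight concentrations from 100 uM down in half-log steps, duplicate wells, 0.5% DMSO vehicle. Bidirectional curve fitting against DMSO baseline.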

Read-out in assay [6]: Early growth response protein 1 (EGR1) transcription factor, EGR1 (gene 1958)
The assay can be described thus: LTEA_HepaRG_EGR1: Life Technologies and Expression Analysis (LTEA) Assay for Early growth response protein 1 (EGR1) transcription factor using HepaRG (AID 2283490). The essentials:
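Differentiated human HepaRG cells in serum-free induction medium were exposed in duplicate for 48 h to eight concentrations (top 100 uM, half-log steps) in 0.5% DMSO. EGR1 mRNA was quantified by qRT-PCR, normalized to ACTB, GAPDH and POLR2A, and fitted bidirectionally versus DMSO.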

Read-out in assay [7]: Ezrin (EZR), EZR (gene 7430)
The assay can be described thus: LTEA_HepaRG_EZR: Life Technologies and Expression Analysis (LTEA) Assay for Ezrin (EZR) using HepaRG (AID 2283491). A digest of the protocol: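 Gain or loss of EZR mRNA is scored relative to 0.5% DMSO in human HepaRG cultures treated 48 h with test chemicals in duplicate, eight half-log concentrations from 100 uM.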

Read-out in assay [8]: Cytochrome P450 3A7 (Homo sapiens) (UniProt P24462)
The assay can be described thus: LTEA_HepaRG_CYP3A7: Life Technologies and Expression Analysis (LTEA) Assay for CYP3A7 using HepaRG (AID 2283492). A digest of the protocol: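 CYP3A7 transcript levels were read by TaqMan qRT-PCR on Fluidigm arrays after 48 h chemical exposure of human HepaRG cells, with housekeeping-gene normalisation. Eight half-log concentrations up to 100 uM in 0.5% DMSO were tested in duplicate.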

Read-out in assay [9]: CYP3A5 (gene 1577)
The assay can be described thus: LTEA_HepaRG_CYP3A5: Life Technologies and Expression Analysis (LTEA) Assay for CYP3A5 using HepaRG (AID 2283493). The essentials:
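HepaRG plated 48 h, switched to serum-free induction medium, chemicals added 48 h (max 100 uM, half-log, 0.5% DMSO). RNA isolated; CYP3A5 by TaqMan qRT-PCR. Gain/loss vs DMSO.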

Read-out in assay [10]: Fatty Acid-Binding Protein 1 (FABP1), FABP1 (gene 2168)
The assay can be described thus: LTEA_HepaRG_FABP1: Life Technologies and Expression Analysis (LTEA) Assay for Fatty Acid-Binding Protein 1 (FABP1) using HepaRG (AID 2283494). A digest of the protocol:
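Differentiated human HepaRG cells were exposed in duplicate for 48 h in serum-free induction medium to 8-point half-log concentration series topping at 100 uM in 0.5% DMSO. FABP1 mRNA measured by TaqMan qRT-PCR, normalized to ACTB/GAPDH/POLR2A; bidirectional fit versus DMSO.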

Read-out in assay [11]: Cytochrome P450 4A22 (Homo sapiens) (UniProt Q5TCH4)
The assay can be described thus: LTEA_HepaRG_CYP4A22: Life Technologies and Expression Analysis (LTEA) Assay for Cytochrome P450 4A22 (CYP4A22) using HepaRG (AID 2283495). A digest of the protocol:
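HepaRG, 48 h post-plating -> serum-free induction medium; dosed 48 h, duplicate, 8 conc. (100 uM top, half-log), 0.5% DMSO. Readout: CYP4A22 mRNA by qRT-PCR, ACTB/GAPDH/POLR2A normalization; gain/loss fit relative to DMSO.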

Read-out in assay [12]: Cytochrome P450 7A1 (Homo sapiens) (UniProt P22680)
The assay can be described thus: LTEA_HepaRG_CYP7A1: Life Technologies and Expression Analysis (LTEA) Assay for Cytochrome P450 7A1 (CYP7A1) using HepaRG (AID 2283496). A digest of the protocol: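 HepaRG cells plated 48 h, then switched to serum-free induction medium and exposed in duplicate for 48 h to 8-point half-log series from 100 uM in 0.5% DMSO. CYP7A1 mRNA by qRT-PCR (TaqMan), normalized to ACTB/GAPDH/POLR2A; bidirectional fit versus DMSO.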

Read-out in assay [13]: Glutathione S-Transferase (GSTA2), GSTA2 (gene 2939)
The assay can be described thus: LTEA_HepaRG_GSTA2: Life Technologies and Expression Analysis (LTEA) Assay for Glutathione S-Transferase (GSTA2) using HepaRG (AID 2283497). The essentials: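 Human HepaRG cells, plated 48 h, then exposed in serum-free induction medium for 48 h to eight half-log concentrations up to 100 uM in 0.5% DMSO, duplicate. GSTA2 mRNA by qRT-PCR, normalized to ACTB/GAPDH/POLR2A; bidirectional fit versus DMSO.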

Read-out in assay [14]: Glutamate-cysteine ligase catalytic (GCLC), GCLC (gene 2729)
The assay can be described thus: LTEA_HepaRG_GCLC: Life Technologies and Expression Analysis (LTEA) Assay for Glutamate-cysteine ligase catalytic (GCLC) using HepaRG (AID 2283498). The essentials: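 Differentiated human HepaRG cells, plated 48 h then switched to serum-free induction medium, were exposed in duplicate for 48 h to 8 half-log concentrations topping at 100 uM in 0.5% DMSO. GCLC mRNA was quantified by qRT-PCR against ACTB, GAPDH and POLR2A.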

Read-out in assay [15]: growth arrest and DNA damage 45 (GADD45G), GADD45G (gene 10912)
The assay can be described thus: LTEA_HepaRG_GADD45G: Life Technologies and Expression Analysis (LTEA) Assay for growth arrest and DNA damage 45 (GADD45G) using HepaRG (AID 2283499). The essentials:
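HepaRG, 48 h exposure, top 100 uM, half-log 8-point series, 0.5% DMSO vehicle, duplicates. Readout: GADD45G transcript by qRT-PCR (Fluidigm array), housekeeping-normalised (ACTB/GAPDH/POLR2A). Bidirectional curve fit vs DMSO baseline.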

Read-out in assay [16]: Glutamate-cysteine ligase regulatory (GCLM), GCLM (gene 2730)
The assay can be described thus: LTEA_HepaRG_GCLM: Life Technologies and Expression Analysis (LTEA) Assay for Glutamate-cysteine ligase regulatory (GCLM) using HepaRG (AID 2283500). The essentials:
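Cells were plated, cultured 48 h, switched to serum-free induction medium, then dosed in duplicate for 48 h at eight half-log concentrations up to 100 uM. RNA was then profiled by qRT-PCR; gain or loss versus DMSO was fitted.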

Read-out in assay [17]: Glutathione S-transferase M3 (GSTM3), GSTM3 (gene 2947)
The assay can be described thus: LTEA_HepaRG_GSTM3: Life Technologies and Expression Analysis (LTEA) Assay for Glutathione S-transferase M3 (GSTM3) using HepaRG (AID 2283501). The essentials:
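qRT-PCR read-out of GSTM3 transcript, normalized to three housekeeping genes, from human HepaRG cells after 48 h chemical exposure. Eight-point half-log series, top 100 uM, 0.5% DMSO vehicle; gain or loss fitted relative to DMSO baseline.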

Read-out in assay [18]: Heat shock 70 kDa protein 1 (HSPA1A), gene 3303
The assay can be described thus: LTEA_HepaRG_HSPA1A: Life Technologies and Expression Analysis (LTEA) Assay for Heat shock 70 kDa protein 1 (HSPA1A) using HepaRG (AID 2283502). The essentials:
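Readout is HSPA1A transcript level by microfluidic qRT-PCR, normalized to three housekeeping genes and analysed for gain or loss of signal relative to 0.5% DMSO. Human HepaRG cultures received test chemicals for 48 h at up to 100 uM.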

Read-out in assay [19]: Hypoxia-inducible factor 1-alpha (Homo sapiens) (UniProt Q16665)
The assay can be described thus: LTEA_HepaRG_HIF1A: Life Technologies and Expression Analysis (LTEA) Assay for Hypoxia-inducible factor 1 (HIF1A) Trancription factor using HepaRG (AID 2283503). The essentials:
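Differentiated HepaRG cells in serum-free induction medium exposed 48 h, in duplicate, to 8-point half-log series from 100 uM in 0.5% DMSO. HIF1A mRNA measured by TaqMan qRT-PCR, normalized to ACTB/GAPDH/POLR2A, fitted bidirectionally versus DMSO.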

Structures are written as SMILES. The source made the active and inactive calls. How the source made its calls: active means hit-call score of the fitted dose curve at least 0.9, where 1 is the maximum; inactive means score below 0.9.

Sequence of Hypoxia-inducible factor 1-alpha (Homo sapiens) (Q16665 whole entry, looked up): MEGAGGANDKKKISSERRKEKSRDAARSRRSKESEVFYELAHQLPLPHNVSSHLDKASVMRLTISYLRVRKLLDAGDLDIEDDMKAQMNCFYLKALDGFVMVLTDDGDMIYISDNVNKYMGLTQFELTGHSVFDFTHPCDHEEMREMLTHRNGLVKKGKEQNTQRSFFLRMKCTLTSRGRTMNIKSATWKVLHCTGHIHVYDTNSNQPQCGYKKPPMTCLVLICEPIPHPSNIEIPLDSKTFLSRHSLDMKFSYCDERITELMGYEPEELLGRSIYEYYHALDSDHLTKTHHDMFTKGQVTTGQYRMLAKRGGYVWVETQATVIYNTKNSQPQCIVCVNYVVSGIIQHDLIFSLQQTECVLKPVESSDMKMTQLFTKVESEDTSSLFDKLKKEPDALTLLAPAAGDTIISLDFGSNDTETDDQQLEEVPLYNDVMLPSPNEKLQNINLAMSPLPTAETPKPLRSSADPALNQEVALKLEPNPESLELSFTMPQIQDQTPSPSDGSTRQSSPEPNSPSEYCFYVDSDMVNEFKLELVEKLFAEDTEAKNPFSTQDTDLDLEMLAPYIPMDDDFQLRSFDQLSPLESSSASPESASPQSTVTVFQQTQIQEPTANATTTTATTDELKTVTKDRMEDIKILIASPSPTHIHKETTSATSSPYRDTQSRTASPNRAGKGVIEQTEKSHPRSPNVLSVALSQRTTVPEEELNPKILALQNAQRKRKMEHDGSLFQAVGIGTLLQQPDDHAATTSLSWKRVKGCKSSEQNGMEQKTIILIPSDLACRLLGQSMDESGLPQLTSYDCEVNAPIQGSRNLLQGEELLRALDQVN
Sequence of Cytochrome P450 3A7 (Homo sapiens) (P24462 whole entry, looked up): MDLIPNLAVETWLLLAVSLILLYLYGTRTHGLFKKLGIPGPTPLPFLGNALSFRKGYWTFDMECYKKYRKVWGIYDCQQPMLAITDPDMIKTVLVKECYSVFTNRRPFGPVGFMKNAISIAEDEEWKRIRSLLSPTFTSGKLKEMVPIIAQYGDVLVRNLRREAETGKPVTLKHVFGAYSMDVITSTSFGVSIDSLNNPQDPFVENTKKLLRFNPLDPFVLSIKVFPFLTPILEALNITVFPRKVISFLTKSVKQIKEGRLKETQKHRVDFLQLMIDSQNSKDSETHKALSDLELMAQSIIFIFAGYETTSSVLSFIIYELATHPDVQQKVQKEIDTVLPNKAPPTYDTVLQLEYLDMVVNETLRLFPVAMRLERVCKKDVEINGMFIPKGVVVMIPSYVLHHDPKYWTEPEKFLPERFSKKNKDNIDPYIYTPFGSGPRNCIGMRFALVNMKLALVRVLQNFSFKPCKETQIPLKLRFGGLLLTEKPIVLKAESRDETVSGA

Regarding `CN(C)c1ccc(C(=O)c2ccc(N(C)C)cc2)cc1`, the compound was classed as inactive in assay [1], in assay [4], in [5], in assay [6], in [7] and in assay [8]. In addition, the call in [9], in assay [12], in assay [13], in assay [14], in assay [15] and in assay [16] was inactive. Further, the outcome in assay [17], in assay [18] and in [19] was inactive. The half-maximal activity concentration (AC50) in [2], in assay [3], in assay [10] and in assay [11] was 50 µM (active) each time.
Turning to `Nc1ccc(N=Nc2ccccc2)cc1`, the AC50 in assay [1] is 14.7 µM (active); in assay [2], 23.7 µM (active); in [3], 13.3 µM (active); in assay [4] it was 32.4 µM (active); in assay [6] it was 29.4 µM (active); in [9], 14.2 µM (active). The AC50 in assay [10] is 21.4 µM (active); in assay [11], 13.3 µM (active); in assay [12] it was 16.4 µM (active); in [13], 15.1 µM (active); in assay [14], 7.79 µM (active); in assay [15], 15.6 µM (active). Further, the results for the AC50 in assay [17] and in assay [18] were 13.2 µM (active) and 34 µM (active), respectively. Also, the outcome in [5], in [7], in assay [16] and in [19] was inactive.
On to `c1ccc(N=Nc2ccccc2)cc1`, for which the call in [1], in assay [2], in assay [3], in [4], in assay [5] and in assay [6] was inactive. In addition, the compound was called inactive in assay [7], in assay [8], in [9], in [10], in assay [11] and in assay [12]. For the same compound, the compound was called inactive in assay [13], in [14], in assay [15], in assay [16], in assay [18] and in assay [19].

Values taken from PubChem BioAssay (EPA / NIEHS).
